Screening results deposited in PubChem by National Center for Advancing Translational Sciences (NCATS).
This is a sample that favours compounds with a hit; in the whole collection about 6.5% have one here.
HCMV antiviral: human cytomegalovirus inhibition; 410,000 compounds, 4.5% hits; HFF cells, HCMV-luciferase reporter, 72 h; hits give low values; activity change, negative = inhibition, % at 57.5 µM; AID 1259415; in the data active means activity change below about -60%; inconclusive means no clear call, values can overlap the other calls; inactive means above about -39%
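Screen run at 2 compound doses on HFFs infected with reporter HCMV, MOI 1 PFU/cell. Luciferase activity from cell lysates at 72 h post infection gave inhibition relative to buffer-only and Salinomycin wells.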
LASV entry inh: blocks Lassa virus binding to or entry into cells. Potency, µM (highest dose often 37.9 µM), usual class: inhibitors. 300,000 compounds, 1.2% hits. Lassa virus pseudotype entry inhibition, cell reporter; calls by dose curve; tested in HEK293 cells; further: nearly all actives have a fitted effect of over 50% in size
Vaccinia Venus: inhibitors of vaccinia virus (Venus reporter); Vaccinia virus Venus reporter expression, fluorescence; Potency, µM (doses to about 36.5 µM), usual class: inhibitors; 330,000 compounds, 0.46% hits; calls by dose curve; tested in A549 cells; further: nearly all actives have a fitted effect of over 30% in size
FMDV inh: foot and mouth disease virus antiviral activity. FMDV antiviral cell-based qHTS. Potency, µM (doses to about 57.9 µM), actives largely listed as inhibitors. 410,000 compounds, 1.2% hits; calls by dose curve; tested in HEK293T cells; further: read-out not given here; nearly all actives have a fitted effect of over 45% in size
Marburg entry inh: blocks Marburg virus binding to or entry into cells; Marburg virus pseudotyped entry inhibition, cell reporter; Potency, µM (titrated, usually from 37.8 µM), actives largely listed as inhibitors; 300,000 compounds, 1.8% hits; calls by dose curve; tested in HEK293 cells
Vaccinia mCherry: vaccinia inhibition (mCherry reporter); Potency, µM (series often up to 36.5 µM), usual class: inhibitors; 310,000 compounds, 0.63% hits; Vaccinia virus mCherry reporter infection, fluorescence; AID 720579; calls by dose curve; tested in A549 cells; further: nearly all actives have a fitted effect of over 35% in size
Each line names hits and unclear results; the compound was inactive in the other large screens; ! = repeats disagree.

S=C(NCCc1ccccc1)NN=C1CCCCCC1	HCMV antiviral -92
Cc1ccc(C(=O)NCC(=O)Nc2ccncc2)cc1C	HCMV antiviral -74
Cc1ccc(C(=O)O)cc1N1C(=O)c2cccc3c([N+](=O)[O-])ccc(c23)C1=O	HCMV antiviral -100, FMDV inh inconclusive (no result: LASV entry inh, Vaccinia Venus, Marburg entry inh, Vaccinia mCherry)
O=C(NCc1cccc(Cl)c1)c1cnc(N2CCOCC2)c2ccccc12	none (no result: Marburg entry inh)
COc1cc2c(c(OC)c1OC)-c1ccc(SC)c(=O)cc1C(NC(=O)c1ccccc1)CC2 (centres undefined)	HCMV antiviral -63, LASV entry inh inconclusive, Vaccinia Venus inconclusive, Marburg entry inh inconclusive
CCCCCCC(C)(C)c1ccc([C@@H]2C[C@H](O)CC[C@H]2CCCO)c(O)c1	LASV entry inh inconclusive, Vaccinia Venus inconclusive, FMDV inh inconclusive, Marburg entry inh 13µM, Vaccinia mCherry inconclusive
O=C1CCC/C1=c1\s/c(=C/c2cccnc2)c(=O)n1-c1ccccc1	LASV entry inh inconclusive, Marburg entry inh inconclusive
CC(C)=CCC1=C(O)c2ccccc2C(=O)C1=O	none (no result: HCMV antiviral, LASV entry inh, Marburg entry inh)
CSc1ccc(CNC(=O)C(C)n2nc(C)c3c(C)n(-c4ccccc4)nc3c2=O)cc1 (centres undefined)	HCMV antiviral -61.8, LASV entry inh inconclusive, Marburg entry inh inconclusive
O=[N+]([O-])c1cc(-c2nc(-c3ccccc3)no2)ccc1N1CCN(c2ccccc2)CC1	none
Cc1ccc(OCC(=O)Nc2nnc(S(=O)(=O)N3c4ccccc4CC3C)s2)cc1 (centres undefined)	none (no result: Marburg entry inh)
CCn1c(COc2cccc(C)c2C)nnc1SCC(=O)N1CCN(c2ccc(OC)cc2)CC1	HCMV antiviral -97.1, LASV entry inh inconclusive, FMDV inh inconclusive (no result: Vaccinia Venus, Vaccinia mCherry)
COc1ccccc1C1NC(=O)c2n[nH]c(-c3cccs3)c21 (centres undefined)	FMDV inh inconclusive, Marburg entry inh inconclusive
CC1(C)CC(=O)C2=C(C1)OC1=C(C(=O)CC(C)(C)C1)C2c1ccc(O)cc1O	HCMV antiviral -102, FMDV inh 6.3µM, Marburg entry inh inconclusive (no result: Vaccinia Venus, Vaccinia mCherry)
Cc1nc(N)c(CC(Br)CBr)c(Cl)n1 (centres undefined)	HCMV antiviral -68.5 (no result: LASV entry inh, Vaccinia Venus, Marburg entry inh, Vaccinia mCherry)
O=C(c1ccccc1Cl)N1CCCCC1CCN1CCCCC1 (centres undefined)	none
CN(Cc1c(F)cccc1Cl)C(=O)c1cccc(S(=O)(=O)N2CCN(Cc3ccccc3)CC2)c1	none (no result: LASV entry inh, Vaccinia Venus, Marburg entry inh, Vaccinia mCherry)
C=CCN1C(=S)N=NC1c1ccccc1 (centres undefined)	none (no result: HCMV antiviral, LASV entry inh, Vaccinia Venus, FMDV inh, Vaccinia mCherry)
COCc1ccc(C(=O)N2CCCC(C(=O)c3ccc(SC)cc3)C2)s1 (centres undefined)	HCMV antiviral -87, FMDV inh inconclusive
COc1ccc(-c2nc(CSCC(=O)N3CCN(c4cccc(C)c4C)CC3)c(C)o2)cc1OC	HCMV antiviral -93.3, LASV entry inh inconclusive, Vaccinia Venus 11.2µM, FMDV inh 25.1µM, Vaccinia mCherry 11.2µM (no result: Marburg entry inh)
C=CCc1cccc(/C=N/NC(=O)CCCNc2ccc(C)cc2)c1O	LASV entry inh inconclusive, Vaccinia Venus inconclusive, Marburg entry inh inconclusive, Vaccinia mCherry 13µM
c1ccc2c(c1)Sc1ccccc1N2CC1CN2CCC1CC2 (centres undefined)	HCMV antiviral -60.4 (no result: LASV entry inh, Marburg entry inh)
COc1cc(/C=N/Nc2nn3cnnc3c3ccccc23)ccc1O	LASV entry inh inconclusive, Vaccinia mCherry inconclusive
CS(=O)(=O)CCCCN=C=S	none (no result: HCMV antiviral, LASV entry inh, Marburg entry inh)
C#CCCCO/N=C1\C[C@@H](O)[C@@H](O)[C@@H]2[C@@H]3C(=O)N(C4CCCCC4)C(=O)[C@@H]3CC[C@@H]12	none (no result: HCMV antiviral, LASV entry inh, Vaccinia Venus, FMDV inh, Vaccinia mCherry)
CC(=O)c1cccc(NC(=O)CSc2nnc(C(C)N(C)C)n2-c2ccc(F)cc2)c1 (centres undefined)	none
COc1ccc(N/C=C\C(=O)c2ccc3c(c2)OCO3)cc1OC	HCMV antiviral inconclusive
COc1cc(C(C)=O)ccc1COc1ccc(C(=O)OCC(=O)NC2CCS(=O)(=O)C2)cc1OC (centres undefined)	none
N#CCCn1cc(/C=C2\NC(=S)N(c3ccccc3)C2=O)c(-c2ccc(F)cc2)n1	HCMV antiviral -62.6, Marburg entry inh inconclusive, Vaccinia mCherry inconclusive
COCc1c(C(=O)N2CCN(C3CCCC3)CC2)cnn1-c1nccc(-c2cc(C)sc2C)n1	none (no result: HCMV antiviral, LASV entry inh, Marburg entry inh)
COc1ccc(-c2c3c(cc(C)[n+]2[O-])oc2ccc(OC)cc23)cc1	HCMV antiviral -91, LASV entry inh inconclusive, FMDV inh 28µM
CCc1ccc(NCc2cc3ccc(OC)cc3n(CC(=O)Nc3ccc(F)cc3F)c2=O)cc1	none (no result: Marburg entry inh)
Nc1nn(-c2ccccc2)c(N)c1N=Nc1ccc2c(c1)OCO2	LASV entry inh inconclusive, Vaccinia Venus inconclusive, Marburg entry inh 8.91µM, Vaccinia mCherry inconclusive
COc1cc(C2C(C#N)=C(N)Oc3cc(N)ccc32)cc(OC)c1OC (centres undefined)	LASV entry inh inconclusive, Vaccinia Venus inconclusive, Marburg entry inh 5.62µM (no result: Vaccinia mCherry)
Cc1cc2oc(C(=O)Nc3ccc(S(=O)(=O)N4CCC(C)CC4)cc3)cc(=O)c2cc1C	none
CCOC(=O)c1cccc(Nc2ncnc3ccccc23)c1	Vaccinia Venus inconclusive, FMDV inh 40µM, Marburg entry inh inconclusive (no result: Vaccinia mCherry)
O=C(NCCN1CCOCC1)c1ccccc1N1C(=O)[C@@H]2Cc3c([nH]c4ccccc34)C(c3ccc(F)cc3)N2C1=O (some centres undefined)	HCMV antiviral -75 (no result: LASV entry inh, Marburg entry inh)
O=C(NC(=S)Nc1ccc(NC(=O)c2ccccc2)cc1)c1ccc(F)cc1	HCMV antiviral inconclusive
COc1ccc(Cl)cc1NC(=O)CN(c1cccc(C)c1C)S(C)(=O)=O	HCMV antiviral inconclusive, LASV entry inh inconclusive, Marburg entry inh inconclusive
Cc1cc2oc(C(=O)Nc3ccc(S(=O)(=O)N4CCCC(C)C4)cc3)cc(=O)c2cc1Cl (centres undefined)	LASV entry inh inconclusive, Marburg entry inh 11µM
CCCC[C@]12Cc3cc(C#N)ccc3[C@H](O1)c1c(cc(C)n(Cc3ccccc3)c1=O)O2	none (no result: HCMV antiviral, LASV entry inh, Vaccinia Venus, FMDV inh, Vaccinia mCherry)
O=C(O)c1ccc(-c2ccccc2C(F)(F)F)o1	none
CC(=O)Nc1ccc(NC(=O)c2ccc(COc3ccccc3)cc2)cc1	none (no result: LASV entry inh, Vaccinia Venus, Marburg entry inh, Vaccinia mCherry)
C#CCNC(=O)C1CCN(c2cc(C)nc(-c3ccccc3)n2)CC1	HCMV antiviral -95
Cc1cc(/C=C2\Cc3ccccc3C2=O)c(C)n1-c1ccccc1	HCMV antiviral inconclusive, LASV entry inh inconclusive, FMDV inh 13µM, Marburg entry inh inconclusive
COc1ccc(OCC(O)CN(C)C(=O)/C=C/c2cccc([N+](=O)[O-])c2)cc1 (centres undefined)	HCMV antiviral -78
N=c1oc2cc(O)ccc2cc1C(=O)Nc1ccc(Br)cc1	HCMV antiviral -90, LASV entry inh inconclusive, Vaccinia Venus inconclusive, Marburg entry inh inconclusive, Vaccinia mCherry inconclusive
Cc1c(Br)c([N+](=O)[O-])nn1CC(=O)Nc1c(C)n(C)n(-c2ccccc2)c1=O	HCMV antiviral -102.0 (no result: LASV entry inh, Vaccinia Venus, Marburg entry inh, Vaccinia mCherry)
COc1ccc(N(CC(=O)N2CCN(c3cccc(Cl)c3)CC2)S(=O)(=O)c2c(C)noc2C)cc1	HCMV antiviral -67.2!, LASV entry inh inconclusive
CC(C)c1cc(C(N)=O)c(NC(=O)c2cccc(COc3ccc(Cl)cc3)c2)s1	LASV entry inh inconclusive, Marburg entry inh 3.2µM
CCOC(=O)c1cc2c(=O)n3cccc(C)c3nc2n(Cc2ccco2)c1=NC(=O)c1cccnc1	Marburg entry inh inconclusive
